GSIS activator – GLuc luminescence reporter in INS-1E cells, primary screen for activators of glucose-dependent secretion of insulin | INS-1E GLuc reporter insulin secretion, 2-3 h | hit rate 0.61% among 370,000 | activation, % at 16.6 µM | AID 743287;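 active means lowest replicate activation of at least 40%, so every replicate reaches that level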;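 further: 0% = median of neutral control wells and 100% = median of IBMX positive control wells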
Dyrk1A ADPGlo – blocks rat Dyrk1A kinase activity; Q63470; ADP-Glo luminescence, NFATc1 peptide; inhibition, % at 12.5 µM; hit rate 0.43% among 310,000; AID 504441;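 further: plate controls were vehicle with enzyme for no effect and no enzyme for full effect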
NSD2 inh – NSD2 (human) methyltransferase inhibition; O96028; NSD2 peptide methylation, AlphaScreen, 120 min; inhibition, % at 12.5 µM; hit rate 0.54% among 310,000; AID 743445
MITF TRPM1 HTS – activators of MITF-driven TRPM1 promoter activity in SK-MEL-5 cells. activation, % at 12.5 µM. SK-MEL-5 TRPM1-promoter luciferase, 24 h; % of positive control, neutral wells = 0. hit rate 0.75% among 300,000;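 active means mean activation of at least 80% with every replicate also reaching 80%; inconclusive means mean reaches 80% but some replicate falls short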;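 further: 0% = neutral control wells and 100% = parthenolide positive control wells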
miR-122 sensor – miR-122 inhibition in Huh7 cells | activation (reporter increase), % at 12.5 µM | Huh7 miR-122 Renilla luciferase sensor, 48 h; neutral wells = 0, positive control = 100 | AID 602342 | hit rate 0.3% among 340,000;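 active means mean replicate activation score at least 90 and every replicate individually at or above 90; inconclusive means only one of the two criteria met; inactive means neither criterion met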;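 further: higher luciferase means less miR-122 activity so hits act as miR-122 inhibitors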
Wnt act – activators of Wnt/beta-catenin signaling; hit rate 1.2% among 300,000; AID 743398; Wnt/beta-catenin reporter cell assay, activator, plate reader; activation, % at 9.35 µM; in the data active means activation above about 30%, passing the limit was not always enough; inconclusive means no clear call, values can overlap the other calls;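 further: 0% = neutral control wells and 100% = positive control wells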
Alpha artifact – counter-screen for NSD2 inhibitors: AlphaScreen artifacts. shares compounds with NSD2 inh. AlphaScreen artifact counterscreen, preloaded methylated H4 peptide. AC35, µM (doses to about 10 µM), for inactives: top-dose activity change, negative = signal loss. hit rate 9.4% among 1,500; call rule not given here
Active calls of the source: *; ? = inconclusive; . = no result shown; [ ] = remark or other dose. A selection: hits, their analogues and other compounds. The true share with any hit is near 2.4%. Unless noted, no stated cut-off is given here; in the data, active means inhibition above about 50%; inactive means the rest.

SMILES	GSIS activator	Dyrk1A ADPGlo	NSD2 inh	MITF TRPM1 HTS	miR-122 sensor	Wnt act	Alpha artifact
CC(C)[n+]1ccn(C2=C([O-])c3ccccc3C(=O)/C2=N\S(=O)(=O)c2ccccc2)c1	.	.	96*	.	.	2	4%
Cc1cc(C(=O)Nc2cccc3c2O[C@H](CN(C)C(=O)Nc2ccc(C(F)(F)F)cc2)[C@@H](C)CN([C@@H](C)CO)C3=O)n(C)n1	-13	.	.	.	0[16.7 µM]	.	.
COc1cc(/C=C2\C(=O)ON=C2c2ccccc2)cc(Cl)c1O	-7	0	64*	-22	2	0	-6%
C[C@H](CO)N1C[C@H](C)[C@@H](CN(C)Cc2ccc(Oc3ccccc3)cc2)Oc2ccc(NC(=O)C3CCCCC3)cc2C1=O	-21	.	.	.	0[16.7 µM]	.	.
O=C(C[C@@H]1CC[C@@H]2[C@H](COC[C@@H](O)CN2Cc2nccs2)O1)N1CCC(Cc2ccccc2)CC1	-16	.	.	.	0[16.7 µM]	.	.
O=C(NNS(=O)(=O)c1ccc(F)cc1F)c1csc(-c2cccnc2)n1	.	28	54*	.	.	-1	-7%
C[C@@H]1CN([C@H](C)CO)C(=O)c2cccc(NC(=O)c3nc4ccccc4s3)c2O[C@@H]1CN(C)C(=O)Nc1cccc2ccccc12	-34	.	.	.	1[16.7 µM]	.	.
O=C(Nc1ccc2c(c1)OCCO2)C(c1ccc(C(F)(F)F)cc1)n1c(=O)c(-c2cc3ccccc3[nH]2)nc2ccccc21 (centres undefined)	-5	.	.	.	.	-3	.
COCC#Cc1cnc2c(c1)C(=O)N([C@@H](C)CO)C[C@H](C)[C@@H](CN(C)Cc1ccc3c(c1)OCO3)O2	1	.	.	.	2[16.7 µM]	.	.
CO[C@H]1CN(C)C(=O)c2cc(NC(=O)CC(F)(F)F)ccc2OC[C@H](C)N(C(=O)c2ccccc2F)C[C@H]1C	9	.	.	.	.	.	.
COc1cc(/C=N/n2c(C)nnc2C)cc(OC)c1OC	.	-3	83*	1	2	.	-2%
CCC(=O)N1CCN(c2ccc(Cl)cc2NC(=O)c2ccc(Br)o2)CC1	.	-2	119*	-4	-2	-16	-8%
CN(C)S(=O)(=O)N1C(=O)c2ccccc2C1=O	5	1	-3	4	.	1	.
Cc1cc(NC(=O)COC(=O)CCS(=O)(=O)c2ccc(C)c(C)c2)no1	9	-2	.	10	-4	-2	.
CCN(CC)CCCN(Cc1cc2cc3c(cc2[nH]c1=O)OCO3)C(=S)NCCCN(C)C	.	3	80*	.	-3	-1	-7%
Cc1ccc(-c2cc(C(=O)N/N=C/c3ccccc3)n[nH]2)o1	8	-6	122*	10	9	6	-3%
O=C(C[C@H]1CC[C@H]2[C@@H](COC[C@H](O)CN2C(=O)Nc2ccc(F)cc2)O1)NCCc1ccncc1	-13	.	.	.	-11[16.7 µM]	.	.
O=C(Nc1cc(C(F)(F)F)ccc1N1CCCC1)C1CC(=O)N(Cc2ccccc2)C1 (centres undefined)	.	.	56*	.	-2	-5	-1%
CCOc1cc(NC2CS(=O)(=O)CC2O)c(OCC)cc1NC(=O)c1ccccc1 (centres undefined)	.	0	61*	-18	1	.	-7%
Cc1nnc(N/N=C/c2ccc(-c3ccc(Br)cc3)o2)n1N	-5	-1	.	7	.	6	.
COc1ccc2c3c(cccc13)N(C)N=C2C	.	10	72*	.	20	-1	3%
CC(C)(C)c1cc[n+](C2=C([O-])c3ccccc3C(=O)/C2=N\S(=O)(=O)c2ccccc2)cc1	-9	.	63*	.	5	1	-3%
COc1ccc(/C=C2\SC(=O)N(CCNC(=O)C3CSC4(C)CCC(=O)N34)C2=O)cc1 (centres undefined)	2	17	-2	26	-3	4	.
Fc1ccc(/C=N/Nc2ncnc3nc[nH]c23)cc1F	9	25	.	75	-6	-2	.
Cc1noc(C)c1S(=O)(=O)N(C)C[C@@H]1Oc2ccc(NS(=O)(=O)c3ccccc3)cc2CC(=O)N([C@H](C)CO)C[C@@H]1C	5	.	.	.	-3[16.7 µM]	.	.
SMILES	GSIS activator	Dyrk1A ADPGlo	NSD2 inh	MITF TRPM1 HTS	miR-122 sensor	Wnt act	Alpha artifact
COC(=O)C[C@H]1CC[C@H]2[C@H](COc3ccc(NC(=O)c4cc(F)cc(F)c4)cc3C(=O)N2C)O1	2	.	.	.	10[16.7 µM]	.	.
COc1ccc(-c2cc3cc(OC)c(OC)cc3cn2)cc1OC	7	.	0	.	.	?	.
COC1=CC(=O)C(OC)=C(OC)C1=O	44*	-3	101*	5	.	2	3%
CC1(C)NC(=O)N(CCCOc2ccccc2Br)C1=O	.	3	70*	41	-5	5	-2%
CC(=O)N1CCc2cc(Br)cc(S(=O)(=O)NCCCN(C)Cc3ccccc3)c21	-6	-2	125*	.	21	-1	0%
c1coc(-c2nc(-c3ccco3)c(-c3ccco3)nc2-c2ccco2)c1	-3	-9	149*	-5	-6	-1	-6%
Cc1cc(S(=O)(=O)NCc2cccnc2)ccc1F	4	0	59*	-3	.	2	-5%
CC(C)=NOCC(=O)Nn1c(COc2c(C)cccc2C)nc2ccccc2c1=O	4	0	57*	4	30	-2	-3%
COc1cc(/C=N/N2CCN(C3c4ccccc4-c4ccccc43)CC2)cc(OC)c1OC	15	2	144*	-13	.	-3	2%[5 µM]
Cc1[nH]n(-c2ccccc2)c(=O)c1C(c1ccccc1[N+](=O)[O-])C(C#N)C#N (centres undefined)	3	-2	1	-5	-10	1	.
O=c1[nH]nc(Br)c(=O)n1C(c1ccccc1)c1ccccc1	.	-3	51*	6	.	5	-5%
O=C1/C(=C\c2ccc3ccccc3c2)CCCc2ccccc21	-22	-3	0	41	14	.	.
Cc1c(NC(=O)CN2C(=O)C(=O)c3ccccc32)c(=O)n(-c2ccccc2)n1C	0	-5	56*	-13	.	-1	-3%
Oc1cccc(C=NNc2ccccn2)c1	20	5	-1	14	.	0	.
O=C(O)c1cccc(-n2cccc2/C=C2/NC(=O)N(c3ccc(Cl)cc3)C2=O)c1	4	-3	141*	-8	.	-1	2.1µM*
Fc1ccc(SCCc2ccccn2)cc1	-13	-10	1	48	-4	4	.
C[C@H](CO)N1C[C@H](C)[C@H](CN(C)S(=O)(=O)c2ccc(Cl)cc2)Oc2ccc(NC(=O)CCCN(C)C)cc2C1=O	8	.	.	.	2[16.7 µM]	.	.
O=C(c1ccccc1F)N(Cc1cccs1)C1CCS(=O)(=O)C1 (centres undefined)	18	-1	85*	-1	-2	1	-2%
CCC(=O)N1[C@@H]2c3cccc(=O)n3C[C@H]1[C@H](CO)[C@H]2C(=O)N1CCc2ccccc2C1	11	.	.	.	-1[16.7 µM]	.	.
O=C(N/N=C/c1cc2c(cc1[N+](=O)[O-])OCO2)c1ccccn1	-3	-6	53*	15	1	4	-4%
C/C=C/c1ccc([C@@H]2[C@@H](CO)N(C(=O)c3cnccn3)C23CN(C(=O)CC)C3)cc1	4	.	.	.	.	.	.

Assay outcomes deposited in PubChem BioAssay by Broad Institute.
